The results in this text go back to PubChem BioAssay AID540303 (National Center for Advancing Translational Sciences (NCATS), 2011).

Screen size: about 330,000 compounds; about 1,000 (0.3%) were called active. Not shown: some 3% with an inconclusive outcome. The sample as a whole holds a higher share of actives than the screen did. Values without a mark were called inactive. Calls come from the whole dose curve; as a rule, active = well fitted inhibition curve with a large enough effect; inconclusive = small, poorly fitted or top-dose-only effect; inactive = no such curve, though single readings can be large or run the other way; tested in mouse RAW 264.7 cells.
% is set by controls: 0 for no effect and ±100 for the full control effect; potency is the fitted concentration of half-maximal effect.

This test in a line: qHTS for Inhibitors of Cell Surface uPA Generation. Note: nearly all actives have a fitted effect of over 55% in size. To be noted: cell surface uPA generation assay; series mostly up to 38.3 µM; activity change, negative = inhibition: at the top concentration. An excerpt:
The overall objective of this project is to perform a quantitative high throughput screen (qHTS) to identify novel compounds that inhibit the generation of cell surface urokinase activity. The urokinase plasminogen activator (uPA) is one of the two primary endogenous systems that mediate plasminogen activation into plasmin. Members of this system, including uPA and its receptor (uPAR), are overexpressed in several malignant tumors. This system plays a major role in adhesion, migration, invasion and metastasis of cancer cells. Small molecule inhibitors of the uPA system will serve as probes to understand the molecular mechanisms of the uPA cascade and better understanding the microenvironmental circumstances that facilitate the activation of plasminogen by uPA, and finally may provide novel candidate agents for anticancer drug therapy.
[…] […] Upon inhibition of the uPA activation cascade, the subsequent cell surface uPA activity-dependent translocation of LF into the cytoplasm is inhibited. ATP-Lite is used to measure intracellular ATP concentrations, which remain increased if LF entry into the cytoplasm is inhibited. This validation assay was performed using a small set of validation compounds.
NIH Chemical Genomics Center [NCGC]
NIH Molecular Libraries Probe Centers Network [MLPCN]
Assay Submitter (PI): Thomas Bugge, National Institute of Dental and Craniofacial Research, NIH
Cultured RAW 264.7 were dispensed into 1536-well clear bottom, white walled tissue culture plates at a density of 4000 cells/well and were incubated overnight (12-16 h) at 37 C in a 5% CO2 incubator. Serially diluted compounds in 23 nl DMSO were added to cells. […] Compound and reagent-treated plates were incubated for 24 h at 37 C in a 5% CO2 incubator. Perkin Elmer ATPlitetrade mark 1 step (3 ul) was then added to each well. Luminescence was detected using a Perkin Elmer ViewLuxtrade mark plate reader.
1.Dispensing RAW 264.7 cells into 1536-well, white walled tissue culture plates at a density of 4000 cells/well (4 uL).
2.Incubation at 37 C in a 5% CO2 incubator overnight.
3.Serially diluting compounds (1:5 serial dilution; 0.0024 uM to […] final concentration) in 23 nl DMSO.
5.Incubating the compound and reagent-treated plates for 24 hours at 37 C in a 5% CO2 incubator.
6.Adding ATP-Lite (3 ul).
7.Reading plates by ViewLux with an exposure length of 5 seconds.
Turning to `CCCCCOc1ccc(CSC2=NCCN2)cc1[N+](=O)[O-]`, the Potency is 10 µM (active). With `O=C(NCCCn1ccnc1)c1cc(Br)c(Br)s1`, the “activity change, negative = inhibition” value was 5.42%. On to `COc1ccc(CNCCCn2cnc3c(OCc4ccccc4)ncnc32)cc1`, for which the “activity change, negative = inhibition” value was -11.6%.

As for `O=C(CCC(=O)N1CCN(S(=O)(=O)c2ccc(Cl)cc2)CC1)NCc1cccc(C(F)(F)F)c1`, the Potency is 12.6 µM (active). Regarding `CC1(C)CC(N2CCN(C(c3ccccc3)c3ccccc3)CC2)=CC(=[N+]2CCCCC2)C1`, the Potency was 1.12 µM (active). As to `O=S1(=O)CSCS(=O)(=O)C1`, the “activity change, negative = inhibition” value was 2.84%. `O=C(N/N=C/c1ccccn1)c1ccc(S(=O)(=O)N2CCCCCC2)cc1`: the “activity change, negative = inhibition” value was 5.59%. For `CC(C)[C@@H](C(=O)OCC(=O)c1ccc2c(c1)NC(=O)CO2)N1C(=O)c2ccccc2C1=O`, the “activity change, negative = inhibition” value was 0.762%. In the case of `Cc1[nH]c2ccc(C(=O)N3CCN(C)CC3)cc2c1C`, the “activity change, negative = inhibition” value is -8.89%. Consider `CC1CN(Cc2ccccc2)C(=S)NC1=O` (stereo unspecified), for which the “activity change, negative = inhibition” value is 1.89%. On to `Cc1ccccc1-c1ccc(Nc2ccc(C(=O)N3CCOCC3)cc2)nn1`, for which the “activity change, negative = inhibition” value was -5.32%. Consider `C/C(=N\Nc1ccccc1)c1cccs1`, for which the “activity change, negative = inhibition” value was -0.263%. Turning to `O=C1C[C@@H]2c3c(cccc3CN1Cc1ccccc1)C[C@@H](O)[C@H]2O`, the “activity change, negative = inhibition” value was 4.62%.

Consider `Cc1onc(-c2c(F)cccc2Cl)c1C(=O)Nc1cccc(S(=O)(=O)N2CCCCC2)c1`, for which the “activity change, negative = inhibition” value is -0.171%.

Consider `CCOc1ccccc1NC(=S)C(=C([O-])c1ccc2c(c1)OCCO2)[n+]1ccc(CC)cc1`, for which the “activity change, negative = inhibition” value was -8.87%. Turning to `CCOc1ccccc1N1CCN(C(=O)c2ccc3[nH]c(C)c(C)c3c2)CC1`, the Potency is 2.51 µM (active). For `O=C(O)c1ccc(Cn2cnc3c(=S)nc[nH]c32)cc1`, the “activity change, negative = inhibition” value was -3.45%. For `O=C1CC(N2CCN(C(c3ccccc3)c3ccccc3)CC2)C(=O)N1` (stereo unspecified), the “activity change, negative = inhibition” value is -0.34%. With `CCc1c(Nc2ccccc2Cl)nc(N)[nH]c1=O`, the “activity change, negative = inhibition” value was -10.9%. Same read-out and setting: to `O=c1[nH]c2c(c(=O)n1-c1ccccc1)CCO2` belongs 3.17%; to `O=C(NCCCn1ccnc1)c1ccccc1F`, 1.64%; to `CC1C(C)N(C(=O)CCl)c2ccccc2N1C(=O)CCl` (stereo unspecified), -9.43%. As to `CCCCCCCCNS(=O)(=O)CCNC1CCCCC1`, the “activity change, negative = inhibition” value was 6.43%.

Take `NC(=S)NN=C1CCCC(C(F)(F)F)C1` (stereo unspecified): the “activity change, negative = inhibition” value was -2.84%.

On to `Cc1oc2c(c1C(=O)N1CCOCC1)C(=O)c1ccccc1C2=O`, for which the Potency was 2.51 µM (active). For the compound `COc1cc(C2c3cc4c(cc3C(O)C3COC(=O)C23)OCO4)cc(OC)c1OC` (stereo unspecified), the “activity change, negative = inhibition” value was -8.49%. Regarding `Cc1ccc(CNC(=O)Cn2cnc3c(NCc4ccccc4)ncnc32)o1`, the Potency was 11.2 µM (active). With `CC(=O)Nc1ccc(Nc2c3ccccc3nc3ccccc23)cc1`, the Potency is 1 µM (active). Consider `CC(C)(C)OC(=O)N1CCC(C(=O)Nc2cccc(C(=O)NCCc3ccccc3)c2)CC1`, for which the “activity change, negative = inhibition” value is 21%. Turning to `O=C(Nc1ncccc1O)c1ccc(S(=O)(=O)N2CCCCCC2)cc1`, the “activity change, negative = inhibition” value was 0.388%. In the case of `Oc1ccccc1CN1CCN(C(c2ccccc2)c2ccccc2)CC1`, the “activity change, negative = inhibition” value is 7.27%.

On to `Cc1cc(C)c([N+](=O)[O-])cc1-c1ccc(/C=N/NC(=O)c2nonc2N)o1`, for which the “activity change, negative = inhibition” value was 2.06%. The same measure, in the same setting: the value for `c1ccc2c(c1)OC1OC2Oc2ccccc21` was 12.3%. For the compound `CSCCC(NC(=O)COc1ccccc1)C(=O)OCc1ccc(Cl)cc1` (stereo unspecified), the “activity change, negative = inhibition” value is 1.9%. In the case of `CCCCC(=O)NC(c1ccc(OC)c(OC)c1)c1ccc2cccnc2c1O` (stereo unspecified), the “activity change, negative = inhibition” value was -13.8%. Still for that read-out and setting: to `Cc1ccsc1/C=N/Nc1ccc(Cl)nn1` belongs 11.8%; to `COc1cc(/C=N/N=C(\N)c2nonc2N)cc(OC)c1OC`, 2.87%. As for `CSCCC(NC(=O)COc1ccccc1)C(=O)N1CCN(c2cccc(C(F)(F)F)c2)CC1` (stereo unspecified), the “activity change, negative = inhibition” value is -9.29%. Same read-out and setting: the value for `CCc1ccc(C(=O)C(C)OC(=O)CN2C(=O)NC3(CCCC3)C2=O)cc1` (stereo unspecified) was -1.56%; that for `O=C(Cc1ccc(S(=O)(=O)N2CCOCC2)s1)Nc1ccc(Br)c(C(F)(F)F)c1` was -17.8%; that for `COc1cccc(/C=N/Nc2ccc(Cl)nn2)c1` was 5.63%. On the same count and under the same terms, to `COc1ccccc1N1CCN(C(=O)c2ccc(Cl)c(S(=O)(=O)N3CCCC3)c2)CC1` belongs -0.654%. With `CN(C(=O)c1cccc(NC(=O)Cc2cccc(NC(=O)C3CCCN(C(=O)C4CC4)C3)c2)c1)C1CCC1` (stereo unspecified), the “activity change, negative = inhibition” value was 14.2%.

Take `CC(C)(C)S(=O)(=O)N1Cc2cc(CO)cc(CCO)c2[C@H]1CCO`: the “activity change, negative = inhibition” value is 2.5%. The same measure, in the same setting: the value for `O=C(NN=Cc1ccccc1O)NN=Cc1ccccc1O` was -13.6%. Turning to `COC(=O)CNC(=O)c1cc(-c2ccncc2)nc2ccccc12`, the “activity change, negative = inhibition” value was -0.0987%.

As to `O=C(Nc1ccc(S(=O)(=O)Nc2nccs2)cc1)c1cc(-c2ccncc2)nc2ccccc12`, the “activity change, negative = inhibition” value is 1.2%. Turning to `CC1=CC(=NNS(=O)(=O)c2ccc([N+](=O)[O-])cc2)CC(C)(C)C1`, the “activity change, negative = inhibition” value was -2.04%. Take `Cc1cn(C2CC(O)C(CO)O2)c(=O)n(CCCc2ccccc2)c1=O` (stereo unspecified): the “activity change, negative = inhibition” value was -2.05%. As to `COc1ccc(C(=O)Nc2nncs2)c(OC)c1`, the Potency was 11.2 µM (active).

Consider `COC(=O)c1c(CCl)noc1C(=O)NC(C)C`, for which the Potency is 10 µM (active). Turning to `COc1cccc(/C=N/Nc2ccc(S(=O)(=O)Nc3ccccc3C(=O)O)cc2[N+](=O)[O-])c1O`, the “activity change, negative = inhibition” value was 0.183%. Take `Cc1ccc(S(=O)(=O)CCC(=O)OCC(=O)N(C)Cc2ccccc2)cc1`: the “activity change, negative = inhibition” value is 4.47%. The same measure, in the same setting: to `O=[N+]([O-])c1ccc(NS(=O)(=O)c2ccccc2)c(Cl)c1` belongs -0.654%; to `Cc1ccc(C(=O)N2CCN(C(=O)N3CCOCC3)CC2)cc1`, 1.5%. For `CCOc1ccc(/C=C(/C#N)c2nnc(N3CCOCC3)n2-c2ccccc2)cc1OC`, the “activity change, negative = inhibition” value is -3.57%.
